Results reported in PubChem BioAssay AID1159580 (chemical genetic matrix, 2015).
Where “and” joins values, the source holds several entries; their conditions need not be identical. Equal values may be shown once. The whole screen tested about 5,500 compounds, of which about 2,000 (36%) were called active. Roughly 18% stayed inconclusive and do not appear here. No stated cut-off is given here; in the data, active means normalized growth mostly below about 0.91 (no sharp cut-off); inconclusive means no clear call, values can overlap the other calls; inactive means mostly above about 0.92. The list shows a part of the results.

Experiment: chemical genetic growth profiling, strain panel (AID 1159580);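 further: tested at 20 µM; growth read once vehicle control cultures reached saturation at 30 °C; 1 = growth at the plate median or of vehicle wells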
Settings: S. cerevisiae deletion strains, growth OD

Measured: normalized growth

C[C@@H]1CC2C3CCC4=CC(=O)C=C[C@]4(C)[C@@]3(F)[C@@H](O)C[C@]2(C)[C@@]1(O)C(=O)COP(=O)(O)O (stereo partly drawn)
inactive: locus YAL021C, strain ccr4, stronger effect = lower value 0.961 | locus YAL026C, strain drs2, stronger effect = lower value 0.985 | locus YAL030W, strain snc1, stronger effect = lower value 0.996 | locus YBL061C, strain skt5, stronger effect = lower value 0.978 | locus YBR009C, strain hhf1, stronger effect = lower value 0.976 | locus YBR021W, strain FUR4, stronger effect = lower value 1.02 | locus YBR023C, strain chs3, stronger effect = lower value 0.981 | locus YBR171W, strain sec66, stronger effect = lower value 0.944 | locus YBR229C, strain ROT2, stronger effect = lower value 1 | locus YBR231C, strain swc5, stronger effect = lower value 0.955 | locus YBR279W, strain paf1, stronger effect = lower value 0.989 | locus YCL011C, strain gbp2, stronger effect = lower value 0.997 | locus YCL016C, strain dcc1, stronger effect = lower value 1.02 | locus YCL029C, strain bik1, stronger effect = lower value 1.01 | locus YCL061C, strain MRC1, stronger effect = lower value 0.971 | locus YCL069W, strain vba3, stronger effect = lower value 0.996 | locus YCR088W, strain abp1, stronger effect = lower value 0.975 | locus YDL005C, strain med2, stronger effect = lower value 0.987 | locus YDL035C, strain GPR1, stronger effect = lower value 1.03 | locus YDL040C, strain nat1, stronger effect = lower value 0.964 | locus YDL074C, strain BRE1, stronger effect = lower value 1.02 | locus YDL101C, strain DUN1, stronger effect = lower value 1.01 | locus YDL134C, strain PPH21, stronger effect = lower value 1.02 | locus YDL185W, strain tfp1, stronger effect = lower value 1 | locus YDL192W, strain arf1, stronger effect = lower value 1.01 | locus YDR001C, strain nth1, stronger effect = lower value 0.94 | locus YDR069C, strain doa4, stronger effect = lower value 0.942 | locus YDR101C, strain arx1, stronger effect = lower value 0.996 | locus YDR137W, strain rgp1, stronger effect = lower value 0.97 | locus YDR159W, strain sac3, stronger effect = lower value 0.961 | locus YDR162C, strain NBP2, stronger effect = lower value 1.02 | locus YDR195W, strain ref2 0.936 | locus YDR297W, strain sur2, stronger effect = lower value 0.979 | locus YDR318W, strain mcm21, stronger effect = lower value 0.992 | locus YDR334W, strain swr1, stronger effect = lower value 0.943 | locus YDR335W, strain msn5, stronger effect = lower value 0.949 | locus YDR388W, stronger effect = lower value 1 | locus YDR392W, strain spt3, stronger effect = lower value 1.06 | locus YDR502C, strain sam2, stronger effect = lower value 1.01 | locus YEL003W, strain gim4, stronger effect = lower value 0.98 | locus YEL037C, strain rad23, stronger effect = lower value 0.978 | locus YEL061C, strain CIN8 (second series), stronger effect = lower value 0.961 | locus YEL061C, strain CIN8, stronger effect = lower value 1.01 | locus YER015W, strain faa2, stronger effect = lower value 0.98 | locus YER016W, strain bim1, stronger effect = lower value 1.02 | locus YER110C, stronger effect = lower value 1.01 | locus YER111C, strain swi4, stronger effect = lower value 0.98 | locus YER155C, strain BEM2 (second series), stronger effect = lower value 0.972 | locus YER155C, strain BEM2, stronger effect = lower value 1.01 | locus YER167W, strain BCK2, stronger effect = lower value 1.01 | locus YFR010W, strain ubp6, stronger effect = lower value 0.936 | locus YGL078C, strain dbp3, stronger effect = lower value 1.01 | locus YGL086W, strain mad1, stronger effect = lower value 1.02 | locus YGL167C, strain pmr1, stronger effect = lower value 0.954 | locus YGL173C, strain kem1, stronger effect = lower value 1 | locus YGL227W, strain vid30, stronger effect = lower value 0.972 | locus YGL240W, strain doc1, stronger effect = lower value 0.957 | locus YGL248W, strain PDE1, stronger effect = lower value 0.998 | locus YGL253W, strain hxk2, stronger effect = lower value 0.99 | locus YGR135W, strain pre9, stronger effect = lower value 1 | locus YGR229C, strain SMI1, stronger effect = lower value 1.01 | locus YGR252W, strain gcn5, stronger effect = lower value 0.929 | locus YHR013C, strain ard1, stronger effect = lower value 1 | locus YHR027C, strain rpn1, stronger effect = lower value 0.982 | locus YHR030C, strain SLT2, stronger effect = lower value 1.01 and 0.995 | locus YHR079C, strain IRE1 (second series), stronger effect = lower value 0.992 | locus YHR079C, strain IRE1, stronger effect = lower value 1 | locus YHR094C, strain hxt1, stronger effect = lower value 1 | locus YHR129C, strain ARP1, stronger effect = lower value 1.01 | locus YHR142W, strain chs7, stronger effect = lower value 0.976 | locus YHR200W, strain rpn10, stronger effect = lower value 1 | locus YIL066C, strain RNR3, stronger effect = lower value 1.03 | locus YIL073C, strain SPO22, stronger effect = lower value 1.02 | locus YIL125W, strain kgd1, stronger effect = lower value 0.994 | locus YIR030C, strain dcg1, stronger effect = lower value 1.01 | locus YJL092W, strain hpr5, stronger effect = lower value 0.987 | locus YJL095W, strain BCK1 (second series), stronger effect = lower value 0.982 | locus YJL095W, strain BCK1, stronger effect = lower value 1.01 and 0.997 | locus YJL115W, strain asf1, stronger effect = lower value 0.959 | locus YJL129C, strain trk1, stronger effect = lower value 0.942 | locus YJL134W, strain LCB3, stronger effect = lower value 1.01 | locus YJL154C, strain vps35, stronger effect = lower value 0.952 | locus YJL164C, strain tpk1, stronger effect = lower value 1.02 | locus YJL166W, strain qcr8, stronger effect = lower value 0.917 | locus YJL168C, strain set2, stronger effect = lower value 0.992 | locus YJL187C, strain SWE1 (second series), stronger effect = lower value 1.01 | locus YJL187C, strain SWE1, stronger effect = lower value 0.988 | locus YJR043C, strain POL32, stronger effect = lower value 1.02
